Screening results deposited in PubChem BioAssay by several laboratories.
Rows were chosen to be rich in hits. Some 1.9% of all compounds tested hit in one or more screens of this group.
JNK3 inh: inhibitors of human JNK3 kinase. P53779. purified JNK3 kinase activity, HTS. inhibition, % at 8 µM. 0.61% of 60,000 active; in the data active = inhibition above about 17%;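 also: 0% = DMSO and 100% = reference inhibitor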
Target sequence (P53779 whole entry, looked up): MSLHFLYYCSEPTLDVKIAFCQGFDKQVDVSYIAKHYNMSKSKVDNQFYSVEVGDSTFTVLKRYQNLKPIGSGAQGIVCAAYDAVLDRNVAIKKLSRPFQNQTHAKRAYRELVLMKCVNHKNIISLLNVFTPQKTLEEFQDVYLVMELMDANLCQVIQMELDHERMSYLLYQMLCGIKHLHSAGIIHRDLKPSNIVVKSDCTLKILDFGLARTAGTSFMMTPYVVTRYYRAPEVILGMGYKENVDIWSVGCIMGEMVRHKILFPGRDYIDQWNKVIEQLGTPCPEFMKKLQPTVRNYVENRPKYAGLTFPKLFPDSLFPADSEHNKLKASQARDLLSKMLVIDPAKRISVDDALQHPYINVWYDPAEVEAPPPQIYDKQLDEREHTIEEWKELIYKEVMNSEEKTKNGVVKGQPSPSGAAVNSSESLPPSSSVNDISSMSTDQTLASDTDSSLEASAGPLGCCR
PKA kinase inh: PKA (human) kinase inhibition. P17612. PKA Kemptide phosphorylation, Kinase-Glo ATP luminescence. inhibition, % at 6 µM. 0.1% of 65,000 active;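 active = inhibition above the screen-wide mean inhibition plus 3 SD, cut at about 21% in these data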
Hsp90 inh: displaces geldanamycin probe from tumor Hsp90; NCI-N417 lysate Hsp90, Cy3B-geldanamycin FP displacement; inhibition, % at 30 µM; 0.35% of 64,000 active;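 active = inhibition above 50%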;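 also: 0% = tracer plus lysate wells and 100% = tracer alone without lysate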
ROCK2 blocker: inhibitors of human Rho kinase 2; purified ROCK2, Kinase-Glo ATP depletion luminescence; inhibition, % at 6 µM; 0.35% of 60,000 active; O75116; AID 604;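 active = inhibition above the screen-wide mean inhibition plus 3 SD, cut at about 18% in these data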;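 also: plate controls were DMSO wells for no effect and Y-27632 control wells after no-enzyme background subtraction for full effect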
Jurkat tox 60K: cytotoxic compounds reducing Jurkat cell viability; inhibition, % at 4 µM; Jurkat E6.1 viability, ATP luminescence, 48 h; 1.2% of 56,000 active;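 active = inhibition above the mean inhibition of all tested compounds plus 3 SD, cut at about 28% in these data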
Numbers without * were called inactive.

How did Cc1ccc2[nH]c3c(c2c1)CCCC3C(N)=O (stereo not given) do in these assays?
JNK3 inh: -6; PKA kinase inh: 6; Hsp90 inh: -7; ROCK2 blocker: 4

What do the screens show for `C=Cc1c(C)c2cc3[nH]c(cc4nc(cc5nc(cc1[nH]2)C(C)=C5CCC(=O)O)C(CCC(=O)O)=C4C)c(C)c3C=C`?
Hsp90 inh: 139*

What do the screens show for `COc1cccc2c1C(=O)c1c(O)c3c(c(O)c1C2=O)C[C@@](O)(C(=O)CO)C[C@@H]3O[C@H]1C[C@H](N)[C@H](O)[C@H](C)O1`?
JNK3 inh: -12; PKA kinase inh: 0; Hsp90 inh: 73*; ROCK2 blocker: 8

How did COc1ccc(C(=O)N2CCN(S(=O)(=O)N3CCOCC3)CC2)cc1OC do in these assays?
JNK3 inh: 1; PKA kinase inh: 6; Hsp90 inh: -4; ROCK2 blocker: 3; Jurkat tox 60K: 3

How did CC(=O)Nc1cccc(-c2nc3ccccc3c(=O)o2)c1 do in these assays?
JNK3 inh: 18*; PKA kinase inh: 9; Hsp90 inh: -3; ROCK2 blocker: 8; Jurkat tox 60K: -2

Results for CCn1cc(C(=O)O)c(=O)c2cc(F)c(N3CCNC(C)C3)c(F)c21 (stereo not given) ?
Hsp90 inh: 2

What do the screens show for `CCN(CC)C(=O)C1CCCc2c1[nH]c1ccc(Cl)cc21` (stereo not given)?
JNK3 inh: 2; PKA kinase inh: 8; Hsp90 inh: -1; ROCK2 blocker: 6; Jurkat tox 60K: 40*

What do the screens show for `O=C(CN1CCC(c2nc3ccccc3s2)CC1)NCc1cccs1`?
JNK3 inh: 3; PKA kinase inh: 1; Hsp90 inh: -4; ROCK2 blocker: 2; Jurkat tox 60K: 28*

What do the screens show for `O=C(Cc1cccs1)Nc1nc2c(s1)CCCC2`?
JNK3 inh: 4; PKA kinase inh: 4; Hsp90 inh: -20; ROCK2 blocker: 6; Jurkat tox 60K: 38*

Results for CCC1(O)CC2CN(CCc3c([nH]c4ccccc34)[C@@](C(=O)OC)(c3cc4c(cc3OC)N(C)C3[C@]45CCN4CC=C[C@@](CC)([C@@H](OC(C)=O)[C@]3(O)C(=O)OC)[C@H]45)C2)C1 (stereo not given in full) ?
Hsp90 inh: 0

Results for COc1cc(NS(=O)(=O)c2ccc([N+](=O)[O-])cc2[N+](=O)[O-])c2ncccc2c1 ?
Hsp90 inh: 26

How did CC1CN(C(c2cccs2)c2sc3ncnn3c2O)CC(C)O1 (stereo not given) do in these assays?
JNK3 inh: -2; PKA kinase inh: 7; Hsp90 inh: -3; ROCK2 blocker: 5; Jurkat tox 60K: -1

What do the screens show for `O=C(CSc1nc(-c2ccco2)cc(C(F)(F)F)n1)Nc1ccc2c(c1)OCO2`?
JNK3 inh: 7; PKA kinase inh: 11; Hsp90 inh: 5; ROCK2 blocker: 6; Jurkat tox 60K: 29*

Results for Cc1cn([C@H]2C[C@@H](N=[N+]=[N-])[C@@H](CO)O2)c(=O)[nH]c1=O ?
Hsp90 inh: -3

What do the screens show for `O=C(CCn1c(=O)oc2ccccc21)N1CCN(c2ccccc2Cl)CC1`?
JNK3 inh: 4; PKA kinase inh: -2; Hsp90 inh: -2; ROCK2 blocker: 2; Jurkat tox 60K: 69*

What do the screens show for `CC(C)n1c(N2CCN(CC(=O)NCc3cccs3)CC2)nc2ccccc21`?
JNK3 inh: -5; PKA kinase inh: 7; Hsp90 inh: -2; ROCK2 blocker: 0; Jurkat tox 60K: 6

Results for O=C(CSc1n[nH]c(-c2ccccc2)n1)c1ccc(O)c(O)c1 ?
JNK3 inh: 2; PKA kinase inh: -2; Hsp90 inh: 76*; ROCK2 blocker: -1; Jurkat tox 60K: 22

Results for CC12CCC(C(=O)N(c3ccccn3)c3ccccn3)(OC1=O)C2(C)C (stereo not given) ?
JNK3 inh: 1; PKA kinase inh: -6; Hsp90 inh: 0; ROCK2 blocker: -2; Jurkat tox 60K: -1

How did O=c1cc(-c2ccccc2)[nH]c2ccccc12 do in these assays?
JNK3 inh: 2; PKA kinase inh: 7; Hsp90 inh: -1; ROCK2 blocker: 2; Jurkat tox 60K: 93*

Results for COc1ccc(S(=O)(=O)Nc2ccc3c(c2)OCO3)cc1OC ?
JNK3 inh: -3; PKA kinase inh: 2; Hsp90 inh: 51*; ROCK2 blocker: 2; Jurkat tox 60K: 1

Results for NS(=O)(=O)c1ccc(CCNc2ncnc3sccc23)cc1 ?
JNK3 inh: -6; PKA kinase inh: 2; Hsp90 inh: -5; ROCK2 blocker: -8; Jurkat tox 60K: 85*

Results for C=CCN1C(=O)C(C)(C)N(C(C)=O)c2ccccc21 ?
JNK3 inh: 6; PKA kinase inh: 5; Hsp90 inh: -4; ROCK2 blocker: 3; Jurkat tox 60K: 1

What do the screens show for `O=C(Cc1cccs1)N1CCCC(c2nc3c(nnn3Cc3ccccc3Cl)c(=O)[nH]2)C1` (stereo not given)?
JNK3 inh: -5; PKA kinase inh: 4; Hsp90 inh: -7; ROCK2 blocker: 7; Jurkat tox 60K: 0

Results for NC(N)=NCCCCN=C(N)N ?
Hsp90 inh: 1

How did CCNc1nc(NC(C)(C)C)nc(N(C#N)CC)n1 do in these assays?
JNK3 inh: 2; PKA kinase inh: 0; Hsp90 inh: 1; ROCK2 blocker: 0; Jurkat tox 60K: 6

Results for Cc1cc(S(=O)(=O)Nc2ccccc2C)ccc1F ?
JNK3 inh: 0; PKA kinase inh: 2; Hsp90 inh: -7; ROCK2 blocker: 0; Jurkat tox 60K: 1

Results for O=C(NC(Cc1ccccc1)c1nc2ccccc2[nH]1)C1CC(=O)N(c2ccc3c(c2)OCCO3)C1 (stereo not given) ?
JNK3 inh: 3; PKA kinase inh: 3; Hsp90 inh: -14; ROCK2 blocker: 4; Jurkat tox 60K: 0

Results for CCCCc1c(C)nc(N)[nH]c1=O ?
JNK3 inh: 2; PKA kinase inh: 7; Hsp90 inh: 3; ROCK2 blocker: 18*; Jurkat tox 60K: 0

What do the screens show for `COc1cc(C(=O)Nc2nc3ccc(S(=O)(=O)N4CCOCC4)cc3s2)cc(OC)c1OC`?
JNK3 inh: -2; PKA kinase inh: 12; Hsp90 inh: -6; ROCK2 blocker: 11; Jurkat tox 60K: 6

Results for O=C(O)c1cc(O)c2c(c1)C(=O)c1cccc(O)c1C2=O ?
JNK3 inh: 0; PKA kinase inh: -1; Hsp90 inh: 139*; ROCK2 blocker: 4

Results for Cc1ccnc(SCC(=O)Nc2sc3c(c2C#N)CCCC3)n1 ?
JNK3 inh: 0; PKA kinase inh: 5; Hsp90 inh: -6; ROCK2 blocker: -1; Jurkat tox 60K: 90*
